The results in this text go back to PMC10812921, “Transcriptional Coactivator BOB1 (OBF1, OCA-B) Modulates the Specificity of DNA Recognition by the POU-Domain Factors OCT1 and OCT2 in a Monomeric Configuration”.

One experiment addresses POU1 (OCT1 POU domain) (human, UniProt P14859 260-458). Briefly: EMSA-SELEX-seq; no BOB1; 20 mM Tris-HCl pH 7.6, 140 mM NaCl, 10% glycerol, 0.5 mM EDTA, 0.05% Triton X-100, 0.1 mg/mL BSA, 0.1 mg/mL poly(dI-dC), 5 mM DTT, room temperature, 20 min; high values mean tight binding. Conditions: protein: recombinant; dsDNA, one strand shown. The essentials: (§1)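 A double-stranded random 35-nt library (300 ng, PCR-amplified) was incubated with 30 ng tagged POU-domain protein, with or without 28 ng coactivator protein, in 20 μL Tris–HCl pH 7.6 binding buffer for 20 min at RT. The proteins had been expressed in E. coli BL21, purified under denaturing conditions and renatured. Complex bands from native 6% PAGE were eluted and PCR-amplified over four rounds, then sequenced on Illumina. For binding preference, the percentage of sequenced 8-mers matching a motif pattern was calculated.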
(A gel shift assay detects complexes by their altered migration in electrophoresis.)

A further experiment concerns the target T1, POU2 (OCT2 POU domain) (human, UniProt P09086 175-386).
T1 sequence: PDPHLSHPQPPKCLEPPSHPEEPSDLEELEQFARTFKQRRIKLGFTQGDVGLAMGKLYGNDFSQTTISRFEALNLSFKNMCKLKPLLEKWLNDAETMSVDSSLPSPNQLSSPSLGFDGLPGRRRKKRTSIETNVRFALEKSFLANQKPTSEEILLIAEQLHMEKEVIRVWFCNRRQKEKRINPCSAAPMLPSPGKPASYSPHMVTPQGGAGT
The experiment is described as above. The conditions noted are these: protein: recombinant; dsDNA, one strand shown. The essentials:
as §1

The target in experiment [1] is POU1 (OCT1 POU domain);BOB1 (OBF1, OCA-B) (human;human, UniProt P14859;Q16633 260-458;1-256, |). Briefly: EMSA-SELEX-seq; with BOB1 (ternary complex band); 20 mM Tris-HCl pH 7.6, 140 mM NaCl, 10% glycerol, 0.5 mM EDTA, 0.05% Triton X-100, 0.1 mg/mL BSA, 0.1 mg/mL poly(dI-dC), 5 mM DTT, room temperature, 20 min; high values mean tight binding. Conditions: protein: recombinant;recombinant; copies: 1;1; dsDNA, one strand shown. The procedure, abridged:
as §1

Experiment [2] concerns the target T2, POU2 (OCT2 POU domain);BOB1 (OBF1, OCA-B) (human;human, UniProt P09086;Q16633 175-386;1-256, |).
T2 sequence 1: T1 sequence
T2 sequence 2: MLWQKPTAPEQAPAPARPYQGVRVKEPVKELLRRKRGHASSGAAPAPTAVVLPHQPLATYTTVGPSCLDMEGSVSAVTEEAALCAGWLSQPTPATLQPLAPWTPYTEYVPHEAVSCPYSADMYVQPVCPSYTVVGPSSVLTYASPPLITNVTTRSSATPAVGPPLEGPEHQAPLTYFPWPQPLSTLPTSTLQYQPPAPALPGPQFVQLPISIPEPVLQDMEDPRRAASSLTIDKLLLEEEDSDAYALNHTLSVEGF
The description is as above. Conditions: protein: recombinant;recombinant; copies: 1;1; dsDNA, one strand shown. The essentials:
as §1

POU1 (OCT1 POU domain), sequence (P14859 260-458): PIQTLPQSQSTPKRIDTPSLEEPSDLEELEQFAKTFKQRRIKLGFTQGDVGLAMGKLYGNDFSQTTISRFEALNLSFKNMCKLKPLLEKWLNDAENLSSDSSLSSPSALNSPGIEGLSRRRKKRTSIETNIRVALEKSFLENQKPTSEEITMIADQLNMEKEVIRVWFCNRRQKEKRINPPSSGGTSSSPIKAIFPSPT

Regarding AGCGCAAA, the binding signal in the experiment with POU1 (OCT1 POU domain) is 0.0263 % of ANNNNAAN 8-mers; with POU2 (OCT2 POU domain), 0.0305 % of ANNNNAAN 8-mers; in experiment [1], 0.0324 % of ANNNNAAN 8-mers; in experiment [2], 0.0215 % of ANNNNAAN 8-mers.
Turning to AATCGAAC, the binding signal with POU1 (OCT1 POU domain) is 0.0366 % of ANNNNAAN 8-mers; with POU2 (OCT2 POU domain), 0.0334 % of ANNNNAAN 8-mers; in experiment [1], 0.0347 % of ANNNNAAN 8-mers; in experiment [2], 0.0512 % of ANNNNAAN 8-mers.
The corresponding values for ATTAAAAA are 0.172 % of ANNNNAAN 8-mers, 0.219 % of ANNNNAAN 8-mers, 0.114 % of ANNNNAAN 8-mers and 0.09 % of ANNNNAAN 8-mers.
Regarding AAGAGAAT, the binding signal with POU1 (OCT1 POU domain) was 0.0728 % of ANNNNAAN 8-mers; in the experiment with POU2 (OCT2 POU domain), 0.0806 % of ANNNNAAN 8-mers; in experiment [1] it was 0.0738 % of ANNNNAAN 8-mers; in experiment [2] it was 0.0553 % of ANNNNAAN 8-mers.
The like results for AACCAAAA were, in that order, 0.0522 % of ANNNNAAN 8-mers, 0.0449 % of ANNNNAAN 8-mers, 0.0753 % of ANNNNAAN 8-mers and 0.0388 % of ANNNNAAN 8-mers.
The corresponding values for ATATTAAC are 0.151 % of ANNNNAAN 8-mers, 0.189 % of ANNNNAAN 8-mers, 0.0667 % of ANNNNAAN 8-mers and 0.0751 % of ANNNNAAN 8-mers.
The like results for AAAAAAAG were, in that order, 0.0923 % of ANNNNAAN 8-mers, 0.0938 % of ANNNNAAN 8-mers, 0.111 % of ANNNNAAN 8-mers and 0.0842 % of ANNNNAAN 8-mers.
In the case of AGTACAAC, the binding signal with POU1 (OCT1 POU domain) was 0.0164 % of ANNNNAAN 8-mers; with POU2 (OCT2 POU domain), 0.0173 % of ANNNNAAN 8-mers; in experiment [1], 0.0152 % of ANNNNAAN 8-mers; in experiment [2], 0.0413 % of ANNNNAAN 8-mers.
The corresponding values for ACTTTAAT are 0.0824 % of ANNNNAAN 8-mers, 0.103 % of ANNNNAAN 8-mers, 0.0558 % of ANNNNAAN 8-mers and 0.066 % of ANNNNAAN 8-mers.
The corresponding values for ACCATAAG are 0.0324 % of ANNNNAAN 8-mers, 0.0414 % of ANNNNAAN 8-mers, 0.0238 % of ANNNNAAN 8-mers and 0.0248 % of ANNNNAAN 8-mers.
AAGTAAAA: the binding signal in the experiment with POU1 (OCT1 POU domain) was 0.108 % of ANNNNAAN 8-mers; in the experiment with POU2 (OCT2 POU domain), 0.0967 % of ANNNNAAN 8-mers; in experiment [1], 0.132 % of ANNNNAAN 8-mers; in experiment [2] it was 0.0693 % of ANNNNAAN 8-mers.
Turning to ATGCGAAA, the binding signal in the experiment with POU1 (OCT1 POU domain) was 0.0835 % of ANNNNAAN 8-mers; in the experiment with POU2 (OCT2 POU domain), 0.0926 % of ANNNNAAN 8-mers; in experiment [1], 0.0648 % of ANNNNAAN 8-mers; in experiment [2] it was 0.0743 % of ANNNNAAN 8-mers.
In the case of AGTAGAAT, the binding signal in the experiment with POU1 (OCT1 POU domain) is 0.0717 % of ANNNNAAN 8-mers; in the experiment with POU2 (OCT2 POU domain) it was 0.0892 % of ANNNNAAN 8-mers; in experiment [1], 0.0578 % of ANNNNAAN 8-mers; in experiment [2] it was 0.0826 % of ANNNNAAN 8-mers.
Regarding AGTTAAAA, the binding signal with POU1 (OCT1 POU domain) was 0.0778 % of ANNNNAAN 8-mers; with POU2 (OCT2 POU domain) it was 0.0915 % of ANNNNAAN 8-mers; in experiment [1], 0.0831 % of ANNNNAAN 8-mers; in experiment [2], 0.0537 % of ANNNNAAN 8-mers.
The like results for AACCAAAG were, in that order, 0.0336 % of ANNNNAAN 8-mers, 0.038 % of ANNNNAAN 8-mers, 0.0539 % of ANNNNAAN 8-mers and 0.0231 % of ANNNNAAN 8-mers.
In the case of AGGGTAAT, the binding signal was 0.186 % of ANNNNAAN 8-mers in the experiment with POU1 (OCT1 POU domain), 0.279 % of ANNNNAAN 8-mers in the experiment with POU2 (OCT2 POU domain), 0.12 % of ANNNNAAN 8-mers in experiment [1] and 0.129 % of ANNNNAAN 8-mers in experiment [2].
